We go through 6 molecules from PubChem BioAssay (EPA / NIEHS).

Read-out in experiment [1]: Tissue plasminogen activator (tPA), PLAT (gene 5327)
The experiment in a line: BSK_BE3C_tPA: BioMAP Diversity Plus: BE3C Assay for Tissue plasminogen activator (tPA) Biomarker Activity (AID 2283041).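 For outcome: tPA level quantified by ELISA one day after compound addition.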 The settings on record: primary human bronchial epithelial cells; actives raise or lower the signal. An outline of the steps:
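Gain- or loss-of-signal in tPA, measured by ELISA, derived by bidirectional fitting against DMSO. Cells: human primary bronchial epithelial; read at 24 h after chemical dosing.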

Read-out in experiment [2]: Interleukin-8 (IL8), CXCL8 (gene 3576)
Description: BSK_CASM3C_IL8: BioMAP Diversity Plus: CASM3C Assay for Interleukin-8 (IL8) Biomarker Activity (AID 2283042).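 Note: IL-8 protein level quantified by ELISA.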 Conditions: primary human coronary artery smooth muscle cells; actives raise or lower the signal.

Read-out in experiment [3]: Human Leukocyte Antigen - DR isotype (HLADR), HLA-DRA (gene 3122)
The experiment in a line: BSK_CASM3C_HLADR: BioMAP Diversity Plus: CASM3C Assay for Human Leukocyte Antigen - DR isotype (HLADR) Biomarker Activity (AID 2283043).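 Note: cell-surface HLA-DR protein level quantified by ELISA.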 Conditions: primary human coronary artery smooth muscle cells; actives raise or lower the signal.

Read-out in experiment [4]: Macrophage colony-stimulating factor (MCSF), CSF1 (gene 1435)
Description: BSK_CASM3C_MCSF: BioMAP Diversity Plus: CASM3C Assay for Macrophage colony-stimulating factor (MCSF) Biomarker Activity (AID 2283044).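 Note: M-CSF protein amount quantified by ELISA after 24 h exposure.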 The settings on record: primary human coronary artery smooth muscle cells; actives raise or lower the signal.

Read-out in experiment [5]: Low-density lipoprotein receptor (LDLR), LDLR (gene 3949)
Description: BSK_CASM3C_LDLR: BioMAP Diversity Plus: CASM3C Assay for Low-density lipoprotein receptor (LDLR) Biomarker Activity (AID 2283045).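 Note: LDLR protein level on the cell surface quantified by ELISA.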 Conditions: primary human coronary artery smooth muscle cells; actives raise or lower the signal.

Read-out in experiment [6]: Monocyte Chemoattractant Protein-1 (MCP1), CCL2 (gene 6347)
Description: BSK_CASM3C_MCP1: BioMAP Diversity Plus: CASM3C Assay for Monocyte Chemoattractant Protein-1 (MCP1) Biomarker Activity (AID 2283046).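 Note: MCP-1 level quantified by ELISA 24 h after dosing.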 Conditions: primary human coronary artery smooth muscle cells; actives raise or lower the signal.

Experiment [7] in a line: BSK_CASM3C_Proliferation: Cell Proliferation Assessment in the BioMAP Diversity Plus: CASM3C Assay (AID 2283047).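 Note: sulforhodamine B total protein stain as relative cell number at 560 nm; sub-confluent cells exposed 48 h before staining; fitted both ways against DMSO so gain or loss of cell number.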 The settings on record: primary human coronary artery smooth muscle cells.
Read-out in experiment [8]: Monokine induced gamma interferon (MIG), CXCL9 (gene 4283)
Description: BSK_CASM3C_MIG: BioMAP Diversity Plus: CASM3C Assay for Monokine induced gamma interferon (MIG) Biomarker Activity (AID 2283048).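 Note: MIG protein level measured by ELISA.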 The settings on record: primary human coronary artery smooth muscle cells; actives raise or lower the signal.

Read-out in experiment [9]: serum amyloid A (SAA), SAA1 (gene 6288)
Description: BSK_CASM3C_SAA: BioMAP Diversity Plus: CASM3C Assay for serum amyloid A (SAA) Biomarker Activity (AID 2283049).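 Note: SAA protein level quantified by ELISA.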 The settings on record: primary human coronary artery smooth muscle cells; actives raise or lower the signal.

The nature of experiment [10]: BSK_CASM3C_SRB: Viability Assessment in the BioMAP Diversity Plus: CASM3C Assay (AID 2283050).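 Note: total protein by SRB staining as cytotoxicity measure in parallel cultures; cells exposed to compound for 24 h.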 The settings on record: primary human coronary artery smooth muscle cells.
Read-out in experiment [11]: Thrombomodulin, THBD (gene 7056)
The experiment in a line: BSK_CASM3C_Thrombomodulin: BioMAP Diversity Plus: CASM3C Assay for Thrombomodulin Biomarker Activity (AID 2283051).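 Note: thrombomodulin protein level measured by ELISA 24 h after dosing.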 The settings on record: primary human coronary artery smooth muscle cells; actives raise or lower the signal.

Read-out in experiment [12]: Tissue Factor, F3 (gene 2152)
The experiment in a line: BSK_CASM3C_TissueFactor: BioMAP Diversity Plus: CASM3C Assay for Tissue Factor Biomarker Activity (AID 2283052).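 Note: cell surface tissue factor protein level read by ELISA.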 The settings on record: primary human coronary artery smooth muscle cells; actives raise or lower the signal.

Read-out in experiment [13]: Interferon-gamma inducible Protein 10 (IP10), CXCL10 (gene 3627)
The experiment in a line: BSK_hDFCGF_IP10: BioMAP Diversity Plus: hDFCGF Assay for Interferon-gamma inducible Protein 10 (IP10) Biomarker Activity (AID 2283053). The settings on record: primary human foreskin fibroblasts; actives raise or lower the signal. The procedure, abridged:
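Cells: human dermal foreskin fibroblasts. Exposure: 24 h post-dosing. Detection: IP-10 ELISA, with values expressed against DMSO controls and fitted in both directions.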

Read-out in experiment [14]: Urokinase-type plasminogen activator receptor (uPAR), PLAUR (gene 5329)
Description: BSK_CASM3C_uPAR: BioMAP Diversity Plus: CASM3C Assay for Urokinase-type plasminogen activator receptor (uPAR) Biomarker Activity (AID 2283054).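 Note: cell-surface uPAR protein level quantified by ELISA.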 The settings on record: primary human coronary artery smooth muscle cells; actives raise or lower the signal.

Read-out in experiment [15]: Vascular cell adhesion molecule 1 (VCAM1), VCAM1 (gene 7412)
Description: BSK_CASM3C_VCAM1: BioMAP Diversity Plus: CASM3C Assay for Vascular cell adhesion molecule 1 (VCAM1) Biomarker Activity (AID 2283055).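 Note: VCAM-1 protein level quantified by ELISA on the cells.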 The settings on record: primary human coronary artery smooth muscle cells; actives raise or lower the signal.

Read-out in experiment [16]: Collagen III, COL3A1 (gene 1281)
The experiment in a line: BSK_hDFCGF_CollagenIII: BioMAP Diversity Plus: hDFCGF Assay for Collagen III Biomarker Activity (AID 2283056). The settings on record: primary human foreskin fibroblasts; actives raise or lower the signal. An outline of the steps:
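Human foreskin primary fibroblasts were exposed to test chemicals for 24 h, after which collagen III was quantified by ELISA. Activity was fitted bidirectionally against DMSO as negative control and baseline.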

Read-out in experiment [17]: Epidermal growth factor receptor (EGFR), EGFR (gene 1956)
The experiment in a line: BSK_hDFCGF_EGFR: BioMAP Diversity Plus: hDFCGF Assay for Epidermal growth factor receptor (EGFR) Biomarker Activity (AID 2283057). The settings on record: primary human foreskin fibroblasts; actives raise or lower the signal. An outline of the steps: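 Dosing human primary skin fibroblasts, then measuring surface EGFR by ELISA at 24 h, gives the endpoint; gains and losses relative to DMSO were fitted in both directions.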

Read-out in experiment [18]: Interleukin-8 (IL8), CXCL8 (gene 3576)
The experiment in a line: BSK_hDFCGF_IL8: BioMAP Diversity Plus: hDFCGF Assay for Interleukin-8 (IL8) Biomarker Activity (AID 2283058). Conditions: primary human foreskin fibroblasts; actives raise or lower the signal. An outline of the steps: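 hDFCGF human dermal fibroblasts; 24 h chemical exposure; IL-8 by ELISA; bidirectional curve fit vs DMSO baseline; gain or loss of signal scored.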

Experiment [19] can be described thus: BSK_hDFCGF_Proliferation: Cell Proliferation Assessment in the BioMAP Diversity Plus: hDFCGF Assay (AID 2283059).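 Note: curves fitted for both rise and fall of signal versus DMSO baseline.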 Conditions: primary human foreskin fibroblasts. An outline of the steps:
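Primary human foreskin fibroblasts, sub-confluent; […]; 10% TCA fix, 0.1% SRB stain, A560 total protein. Gain/loss fitted bidirectionally vs DMSO control.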

Read-out in experiment [20]: Macrophage colony-stimulating factor (MCSF), CSF1 (gene 1435)
The experiment in a line: BSK_hDFCGF_MCSF: BioMAP Diversity Plus: hDFCGF Assay for Macrophage colony-stimulating factor (MCSF) Biomarker Activity (AID 2283060). Conditions: primary human foreskin fibroblasts; actives raise or lower the signal. An outline of the steps:
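Human foreskin primary fibroblasts were treated with test chemical for 24 h, and M-CSF was then measured by ELISA. Data were fitted bidirectionally against DMSO as the negative control and activity baseline.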

Calls of active or inactive are those of the source. Rule for the calls: active = hit-call score of the fitted dose curve at least 0.9, where 1 is the maximum; inactive = score below 0.9.

Consider `CC(=O)OCC=C(C)CCC=C(C)CCC=C(C)C`, for which the AC50 in experiment [1] was 3970 nM (active); in experiment [12] it was 2510 nM (active); in experiment [16], 4490 nM (active); in experiment [19], 17400 nM (active); in experiment [20] it was 25900 nM (active). For the same molecule, the outcome in experiment [2], in experiment [3], in experiment [4], in experiment [5], in experiment [6] and in experiment [7] was inactive. Further, the outcome in experiment [8], in [9], in [10], in [11], in experiment [13] and in [14] was inactive. Also, the outcome in experiment [15], in experiment [17] and in experiment [18] was inactive.
Take `O=C(c1ccc(OCCN2CCCCC2)cc1)c1c(-c2ccc(O)cc2)sc2cc(O)ccc12`: the concentration at half-maximal activity (AC50) in experiment [1] is 20000 nM (active); in experiment [3], 26100 nM (active); in [5] it was 6830 nM (active); in experiment [7], 23000 nM (active); in experiment [10] it was 34400 nM (active); in [13], 32200 nM (active). In addition, the AC50 in experiment [14] is 33400 nM (active); in experiment [16] it was 14800 nM (active); in [17] it was 9630 nM (active); in experiment [18], 33700 nM (active); in experiment [19], 7340 nM (active). Further, the outcome in experiment [2], in [6], in experiment [8], in experiment [9], in experiment [11] and in experiment [12] was inactive. In addition, the outcome in experiment [15] was inactive.
Regarding `CC(=O)c1ccc(C)cc1`, the result in experiment [1], in experiment [2], in [3], in experiment [4], in experiment [5] and in experiment [6] was inactive. The result in [7], in experiment [8], in [9], in experiment [10], in experiment [11] and in [12] was inactive. The outcome in [13], in [14], in experiment [15], in [16], in experiment [17] and in experiment [18] was inactive. In addition, the result in [19] and in experiment [20] was inactive.
As for `O=S1(=O)CC(Cl)(Cl)C(Cl)(Cl)C1`, the AC50 in experiment [1] is 964 nM (active); in [2], 1300 nM (active); in [3] it was 421 nM (active); in [4] it was 908 nM (active); in experiment [5], 389 nM (active); in experiment [6], 1110 nM (active). Also, the concentration at half-maximal activity (AC50) in experiment [7] is 113 nM (active); in [8], 2220 nM (active); in [9] it was 764 nM (active); in experiment [10], 820 nM (active); in [11] it was 7520 nM (active); in experiment [12] it was 2070 nM (active). Further, the AC50 in [13] was 961 nM (active); in [14], 1050 nM (active); in experiment [15], 930 nM (active); in [16], 1350 nM (active); in experiment [19], 16 nM (active); in experiment [20], 710 nM (active). The result in [17] and in [18] was inactive.
Take `O=C1OC2(c3ccc(O)cc3Oc3cc(O)ccc32)c2ccccc21`: the outcome in experiment [1], in [2], in experiment [3], in [4], in [5] and in experiment [6] was inactive. For the same molecule, the outcome in experiment [7], in experiment [8], in experiment [9], in experiment [10], in experiment [11] and in [12] was inactive. Also, the outcome in experiment [13], in [14], in experiment [15], in experiment [16], in [17] and in experiment [18] was inactive. In experiment [20], the result was inactive. In addition, the AC50 in experiment [19] was 20000 nM (active).
In the case of `CC1(C)[C@H](C=C(Cl)Cl)[C@H]1C(=O)OCc1cccc(Oc2ccccc2)c1`, the result in experiment [1], in experiment [2], in experiment [3], in [4], in [5] and in experiment [6] was inactive. In addition, the outcome in experiment [7], in experiment [8], in [9], in experiment [10], in experiment [11] and in experiment [12] was inactive. In addition, the outcome in experiment [13], in [14], in experiment [15], in experiment [16], in experiment [17] and in experiment [18] was inactive. The result in [19] and in experiment [20] was inactive.

Broadly, the AC50 is the midpoint of the concentration-response curve, whichever way the signal moves.
